# According to PubChem BioAssay (EPA / NIEHS):
# Active and inactive are the calls of the source. How the source made its calls: active means hit-call score of the fitted dose curve at least 0.9, where 1 is the maximum; inactive means score below 0.9.
# What was measured:
# [1] = BSK_BT_PBMCCytotoxicity: PBMC Cytotoxicity Assessment in the BioMAP Diversity Plus: BT Assay (AID 2284225); details: primary human B cells with PBMC;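 further: PBMC viability measured by Alamar Blue dye reduction fluorescence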
# How it was run: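 PBMC (75,000/well) pretreated with compound 1 h, then activated with SEB and TSST-1 (20 ng/mL each final), incubated 90 h; Alamar Blue added 6 h, fluorescence read at 546/580 nm. Fitted relative to DMSO.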
# [2] = read-out: Secreted IgG (sIgG), gene 3500; assay: BSK_BT_sIgG: BioMAP Diversity Plus: BT Assay for Secreted IgG (sIgG) Biomarker Activity (AID 2284226); details: primary human B cells with PBMC
# How it was run: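 Read-out: ELISA for secreted IgG after 24 h of chemical exposure in a B cell plus PBMC co-culture. Values reflect upward-direction fitting against DMSO negative controls.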
# [3] = BSK_BT_Bcell_Proliferation: Viability Assessment in the BioMAP Diversity Plus: BT Assay for B cell Proliferation (AID 2284227); details: primary human B cells with PBMC
# How it was run: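 Using a human primary B cell–PBMC co-culture, the assay measures total protein by sulforhodamine B absorbance as a gauge of proliferation after 72 h. Analysis followed the positive fitting direction with DMSO as baseline.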
# [4] = read-out: Interleukin 6 (IL6), IL6 (gene 3569); assay: BSK_BT_xIL6: BioMAP Diversity Plus: BT Assay for Interleukin 6 (IL6) Biomarker Activity (AID 2284228); details: primary human B cells with PBMC
# How it was run: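 B cells and peripheral blood mononuclear cells (human primary co-culture) were dosed with chemical, and after 24 h IL-6 released into the medium was measured by Luminex xMAP. Responses were analysed as gain of signal over DMSO control.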
# [5] = read-out: Interleukin 17A (IL17A), IL17A (gene 3605); assay: BSK_BT_xIL17A: BioMAP Diversity Plus: BT Assay for Interleukin 17A (IL17A) Biomarker Activity (AID 2284229); details: primary human B cells with PBMC
# How it was run: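 Secreted IL-17A was the measured endpoint, read by Luminex xMAP multiplex in supernatants of a human B cell/PBMC co-culture harvested 24 h after chemical dosing. Signal increase relative to DMSO defined activity.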
# [6] = read-out: Tumor necrosis factor (Homo sapiens) (UniProt P01375); assay: BSK_BT_xTNFa: BioMAP Diversity Plus: BT Assay for Tumor necrosis factor alpha (TNF-alpha) Biomarker Activity (AID 2284230); details: primary human B cells with PBMC
# How it was run: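 Endpoint derived in the positive direction versus DMSO vehicle. Cells: B cells together with PBMC, exposed 24 h before TNF-alpha in the medium was read on the Luminex xMAP platform.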
# [7] = read-out: Vascular cell adhesion molecule 1 (VCAM1), VCAM1 (gene 7412); assay: BSK_MyoF_VCAM1: BioMAP Diversity Plus: MyoF Assay for Vascular cell adhesion molecule 1 (VCAM1) Biomarker Activity (AID 2284231); details: primary human lung fibroblasts
# How it was run: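 ELISA read-out of VCAM-1 on human lung fibroblasts 24 h after chemical treatment, with positive-direction curve fitting relative to DMSO controls. Parallel cultures were stained with sulforhodamine B for total protein to flag overt cytotoxicity.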
# [8] = CCTE_Mundy_HCI_Cortical_Synap_Neur_Matur_CellBodySpotCount: CCTE's Synaptogenesis and Neurite Maturation Assay in rat cortical cells for Cell Body Spot Count, Mundy Lab (AID 2284223)
# How it was run: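 Rat cortical neurons; AraC @ DIV 5; dose + media change DIV 7; fix DIV 12; anti-MAP2/anti-synaptophysin IF, Hoechst; HCI count of soma synaptophysin puncta/neuron; DMSO = negative control.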
# Sequence of Tumor necrosis factor (Homo sapiens) (P01375 whole entry, looked up): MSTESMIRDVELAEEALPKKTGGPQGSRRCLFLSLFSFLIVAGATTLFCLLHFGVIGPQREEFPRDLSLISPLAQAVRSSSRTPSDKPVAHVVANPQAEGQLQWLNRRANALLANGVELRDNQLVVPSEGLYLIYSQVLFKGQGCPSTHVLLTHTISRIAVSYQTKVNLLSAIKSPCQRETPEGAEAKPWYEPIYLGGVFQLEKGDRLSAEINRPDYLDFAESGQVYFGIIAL
smiles,measurement,setting,value
CCCCC(CC)COCCC#N (stereo not drawn),outcome,[1],inactive
same,outcome,[2],inactive
same,outcome,[3],inactive
same,outcome,[4],inactive
same,outcome,[5],inactive
same,outcome,[6],inactive
same,outcome,[7],inactive
CC(=O)Nc1ccccc1O,outcome,[1],inactive
same,outcome,[2],inactive
same,outcome,[3],inactive
same,outcome,[4],inactive
same,outcome,[5],inactive
same,outcome,[6],inactive
same,outcome,[7],inactive
O=C(O)C[C@H](O)C[C@H](O)/C=C/c1c(C2CC2)nc2ccccc2c1-c1ccc(F)cc1,outcome,[1],inactive
same,AC50,[2],0.122 µM (active)
same,outcome,[4],inactive
same,AC50,[5],2.42 µM (active)
same,AC50,[6],3 µM (active)
same,outcome,[7],inactive
C=C(C)C(=O)O[C@H]1C[C@@H]2CC[C@@]1(C)C2(C)C,outcome,[1],inactive
same,outcome,[2],inactive
same,outcome,[3],inactive
same,outcome,[4],inactive
same,outcome,[5],inactive
same,outcome,[6],inactive
same,AC50,[7],33.6 µM (active)
Cc1ccc(Nc2ccc(O)c3c2C(=O)c2ccccc2C3=O)cc1,outcome,[1],inactive
same,outcome,[2],inactive
same,outcome,[3],inactive
same,outcome,[4],inactive
same,outcome,[5],inactive
same,outcome,[6],inactive
same,outcome,[7],inactive
O=C1OC2(c3cc(Br)c(O)c(Br)c3Oc3c2cc(Br)c(O)c3Br)c2c(Cl)c(Cl)c(Cl)c(Cl)c21,outcome,[1],inactive
same,outcome,[2],inactive
same,outcome,[3],inactive
same,AC50,[4],8.52 µM (active)
same,AC50,[5],9.94 µM (active)
same,AC50,[6],13.2 µM (active)
same,AC50,[7],5.03 µM (active)
CCCCC(CC)COC(=O)/C=C\C(=O)OCC(CC)CCCC (stereo not drawn),AC50,[1],36.1 µM (active)
same,AC50,[2],7.47 µM (active)
same,AC50,[3],20 µM (active)
same,AC50,[4],11.2 µM (active)
same,outcome,[5],inactive
same,outcome,[6],inactive
same,outcome,[7],inactive
CCCCC/C=C/C=C/C=O,AC50,[1],20 µM (active)
same,AC50,[2],29 µM (active)
same,AC50,[3],20.1 µM (active)
same,AC50,[4],27.4 µM (active)
same,AC50,[5],20 µM (active)
same,AC50,[6],35.7 µM (active)
same,AC50,[7],34.9 µM (active)
O=C=NC1CCC(CC2CCC(N=C=O)CC2)CC1 (stereo not drawn),outcome,[1],inactive
same,AC50,[2],31 µM (active)
same,AC50,[3],31.2 µM (active)
same,outcome,[4],inactive
same,outcome,[5],inactive
same,outcome,[6],inactive
same,outcome,[7],inactive
CC1COc2ccccc2N1C(=O)C(Cl)Cl (stereo not drawn),AC50,[1],12.4 µM (active)
same,AC50,[2],20 µM (active)
same,AC50,[3],14.1 µM (active)
same,outcome,[4],inactive
same,outcome,[5],inactive
same,outcome,[6],inactive
same,AC50,[7],20 µM (active)
CCCCCCCCCC=O,outcome,[1],inactive
same,AC50,[2],20 µM (active)
same,outcome,[3],inactive
same,outcome,[4],inactive
same,outcome,[5],inactive
same,outcome,[6],inactive
same,outcome,[7],inactive
CC1CCC(C(C)CS)CC1S (stereo not drawn),outcome,[1],inactive
same,outcome,[2],inactive
same,outcome,[3],inactive
same,outcome,[4],inactive
same,outcome,[5],inactive
same,outcome,[6],inactive
same,AC50,[7],8.17 µM (active)
CN(C)C(=N)N=C(N)N,outcome,[8],inactive
BrC1CCC(Br)C(Br)CCC(Br)C(Br)CCC1Br (stereo not drawn),AC50,[1],32.4 µM (active)
same,AC50,[2],9.16 µM (active)
same,AC50,[3],28.4 µM (active)
same,outcome,[4],inactive
same,AC50,[5],17.4 µM (active)
same,AC50,[6],28.2 µM (active)
same,outcome,[7],inactive
Cc1ccc(O)c(C(C)(C)C)c1,outcome,[1],inactive
same,outcome,[2],inactive
same,outcome,[3],inactive
same,outcome,[4],inactive
same,outcome,[5],inactive
same,outcome,[6],inactive
same,AC50,[7],34.4 µM (active)
CC(C)c1ccc(C(C)C)cc1,outcome,[1],inactive
same,outcome,[2],inactive
same,outcome,[3],inactive
same,outcome,[4],inactive
same,outcome,[5],inactive
same,outcome,[6],inactive
same,outcome,[7],inactive
Cc1ccc2n[nH]nc2c1,outcome,[1],inactive
same,outcome,[2],inactive
same,outcome,[3],inactive
same,outcome,[4],inactive
same,outcome,[5],inactive
same,outcome,[6],inactive
same,outcome,[7],inactive
O=P(c1ccccc1)(c1ccccc1)c1ccccc1,outcome,[1],inactive
same,outcome,[2],inactive
same,outcome,[3],inactive
same,outcome,[4],inactive
same,outcome,[5],inactive
same,outcome,[6],inactive
same,outcome,[7],inactive
O=C(O)c1cn(-c2ccc(F)cc2)c2cc(N3CCNCC3)c(F)cc2c1=O,outcome,[1],inactive
same,outcome,[2],inactive
same,outcome,[3],inactive
same,outcome,[4],inactive
same,outcome,[5],inactive
same,outcome,[6],inactive
same,outcome,[7],inactive
CCc1c(C)cc(N)c(CC)c1N,outcome,[1],inactive
same,outcome,[2],inactive
same,outcome,[3],inactive
same,outcome,[4],inactive
same,outcome,[5],inactive
same,outcome,[6],inactive
same,outcome,[7],inactive
